# Results filed as inconclusive are left out. Activity calls are given as the source filed them. Rule as the data show it, unless noted: active = inhibition above about 80%; inactive = the rest.
# How the values were obtained:
# [1] = viability loss in pontine glioma line – cell-based, SU-DIPG-XVII, MIPE5.0, CellTiter-Glo, qHTS, dose response (AID 1347060; cut-off not given, nearly all actives have AC50 up to about 26 µM;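 as to AC50: cells exposed to compound for 48 hours before viability readout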); details: CellTiter-Glo ATP luminescence
# [2] = viability loss in pontine glioma line – cell-based, SU-DIPG-XIII, MIPE5.0, CellTiter-Glo, qHTS, dose response (AID 1347064; cut-off not given, nearly all actives have AC50 up to about 23 µM;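 as to AC50: cells exposed to compound for 48 hours before the viability read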); details: CellTiter-Glo ATP luminescence
# [3] = viability loss in pontine glioma line – cell-based, SU-DIPG-XXV, MIPE5.0, CellTiter-Glo, qHTS, dose response (AID 1347065; cut-off not given, nearly all actives have AC50 up to about 26 µM;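 also: cells exposed to compound for 48 hours before ATP readout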); details: CellTiter-Glo ATP luminescence
# [4] = JHH-DIPG-1 glioma cell viability, MIPE5.0 library, CellTiter-Glo luminescence, qHTS (AID 1347067; cut-off not given, nearly all actives have AC50 up to about 26 µM;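 also: cells exposed to compound for 48 hours before readout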); details: JHH-DIPG-1 glioma viability, CellTiter-Glo ATP luminescence
# [5] = growth inhibition of DIPG cells – cell-based, MIPE5.0 library, qHTS (AID 1347068; cut-off not given, nearly all actives have IC50 up to about 30 µM;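 as to IC50: cells exposed to compound for 48 hours before viability readout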); details: SU-DIPG-XXV viability
# [6] = viability loss with induced miR-34 in A549 – imaging, A549 dox-inducible miR-34, nuclei and caspase counts, primary screen (AID 1347080;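 active = compounds whose cell count with miR-34 switched on is under 0.7 times the count with it off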); details: A549 miR-34 inducible, Hoechst nuclei count, 48 h
# [7] = MELAS cybrid and Rieske KO viability enhancers – cell-based, MELAS cybrids, Rieske KO mouse fibroblasts, CellTiter-Glo, primary screen (AID 1508586;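 active = mean z-score across replicates of 1.96 or higher in either the MELAS or the Rieske mutant cell line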;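 also: z relative to plate mean and SD of compound and empty wells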); details: low glucose
# [8] = growth inhibition, single agent or in combination, cell-based, chromothripsis tumors, cisplatin or BGB combos (AID 1671449); details: LFS_MB_P medulloblastoma cells;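 also: cells exposed for 96 hours; 0% = vehicle DMSO and 100% = killing by high DMSO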
# [9] = growth inhibition, single agent and combos, cell-based, chromothripsis tumors, cisplatin or BGB combos (AID 1671450); details: HDN33 neuroblastoma cells, stronger effect = higher value;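 also: cells exposed to compound for four days; 0% = vehicle DMSO and 100% = cell killing by high DMSO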
# [10] = growth inhibition, single agents and combos, ICB984, cell-based, cisplatin or BGB combos, synergistic combos for chromothripsis tumors (AID 1671451; call rule not given here;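 also: cells exposed for 96 hours before readout; 0% = vehicle DMSO and 100% = killing by high DMSO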); details: ICB984 medulloblastoma cells, drug combinations, stronger effect = higher value
# [11] = growth inhibition, single agents and combos, LFS_MB_1R, cell-based, cisplatin or BGB combos, synergistic combos for chromothripsis tumors (AID 1671452); details: LFS_MB_1R medulloblastoma cells, stronger effect = higher value;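 also: cells exposed for 96 hours before readout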
# [12] = growth inhibition, single agents and combos, HTB85, cell-based, BGB or cisplatin IC20 combos, synergistic combos for chromothripsis tumors (AID 1671453); details: HTB85 osteosarcoma cells, drug combinations, stronger effect = higher value;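 also: cells exposed for 96 hours before readout; 0% = vehicle DMSO and 100% = high DMSO killing control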
# [13] = growth inhibition, single agents and combos, CRL2098, cell-based, BGB or cisplatin IC20 combos, synergistic combos for chromothripsis tumors (AID 1671454); details: CRL2098 osteosarcoma cells, drug combinations, stronger effect = higher value;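 also: cells exposed for 96 h before readout; 0% = vehicle DMSO and 100% = killing by high DMSO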
# [14] = growth inhibition, single agents and combos, HD-MB03, cell-based, BGB or cisplatin IC20 combos, synergistic combos for chromothripsis tumors (AID 1671455; in the data active = inhibition above about 83%;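 also: 0% = vehicle DMSO and 100% = high DMSO as cytotoxic control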); details: HD-MB03 medulloblastoma cells, stronger effect = higher value
# [15] = growth inhibition, single agents and combos, UWB1.289, cell-based, BGB or cisplatin combos, synergistic combos for chromothripsis tumors (AID 1671456); details: UWB1.289 ovarian carcinoma cells, stronger effect = higher value;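 also: cells exposed to compound for four days; 0% = vehicle DMSO and 100% = killing by high DMSO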
# [16] = growth inhibition, MDA-MB-436, cell-based, BGB or cisplatin combos, synergistic combos for chromothripsis tumors (AID 1671458; call rule not given here;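 also: cells exposed for 96 hours; 0% = vehicle DMSO and 100% = killing by high DMSO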); details: MDA-MB-436 breast carcinoma growth inhibition, drug combinations, stronger effect = higher value
# [17] = BT084 cell growth, single and combined drugs, ICGC_MB145, cisplatin and BGB IC40 combos (AID 1671461); details: BT084 medulloblastoma cells, drug combinations, stronger effect = higher value;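 also: cells exposed to drugs for 96 hours; 0% = vehicle DMSO and 100% = high DMSO full killing control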
# [18] = RCMB18 cell growth, single agent and combined, cisplatin and BGB IC40 combos (AID 1671462); details: RCMB18 medulloblastoma cells, stronger effect = higher value;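 also: cells exposed to compound for four days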
# [19] = CRL1545 cell growth, single agent and combined, cisplatin and BGB IC20 combos (AID 1671464); details: CRL1545 osteosarcoma cells, stronger effect = higher value;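 also: cells exposed to compound for 96 hours before readout; 0% = vehicle DMSO and 100% = high DMSO killing control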
# [20] = measured here: combination with BGB IC40, at 0.05 µM
# [21] = measured here: with BGB IC20 combination, at 0.5 µM
# [22] = measured here: with cisplatin IC20 combination, at 0.5 µM
# [23] = measured here: combination with cisplatin, at 0.5 µM
structure (smiles),measurement,setting,value
Cc1ccc(C(=O)Nc2ccc(CN3CCN(C)CC3)c(C(F)(F)F)c2)cc1C#Cc1cnc2[nH]ncc2c1,AC50,[1],0.0417 µM (active)
same,AC50,[2],0.0118 µM (active)
same,AC50,[3],0.0263 µM (active)
same,AC50,[4],0.468 µM (active)
same,IC50,[5],0.332 µM (active)
same,fold change,"[6]; stronger effect = lower value, cell number ratio, induced over uninduced",0.928 (inactive)
same,fold change,[6]; measured here: relative caspase fold change +Dox/-Dox,0.675
same,cell count,"[6]; measured here: total cells with miR-34 induction, stronger effect = lower value",506
same,cell count,[6]; measured here: total cells without miR-34 induction,546
same,z-score,"[7]; MELAS cybrid survival, CellTiter-Glo 48 h, stronger effect = higher value",0.831 (inactive)
same,z-score,"[7]; Rieske KO mouse fibroblast survival, CellTiter-Glo 72 h",-6.34
NC1CCC(N[C@@H]2C[C@H]2c2ccccc2)CC1 (stereo not given in full),outcome,[1],inactive
same,outcome,[2],inactive
same,outcome,[3],inactive
same,outcome,[4],inactive
same,outcome,[5],inactive
same,inhibition,"[8]; at 0.5 µM, stronger effect = higher value",20.5% (inactive)
same,inhibition,"[8]; measured here: combination with BGB IC20, at 0.005 µM",-7.63%
same,inhibition,"[8]; measured here: combination with BGB IC40, at 0.005 µM",-36.6%
same,inhibition,[8]; [20],-4.73%
same,inhibition,"[8]; measured here: combination with cisplatin, at 0.5 µM, stronger effect = higher value",61.5%
same,inhibition,"[8]; measured here: combination with cisplatin, at 5 µM, stronger effect = higher value",-33.8%
same,inhibition,"[9]; BGB combo, at 5 µM",-29.3%
same,inhibition,[9]; at 0.5 µM,-3.39% (inactive)
same,inhibition,"[9]; cisplatin combo, at 5 µM",-5%
same,inhibition,[9]; [21],-15.4%
same,inhibition,[9]; [22],-4.58%
same,inhibition,"[9]; single agent, at 5 µM",-15%
same,inhibition,"[10]; BGB IC20 combo, at 0.005 µM",1.45%
same,inhibition,"[10]; BGB IC40 combo, at 0.005 µM",-40%
same,inhibition,"[10]; BGB IC40 combo, at 0.05 µM",-44.5%
same,inhibition,[10]; at 0.5 µM,-31.6% (inactive)
same,inhibition,"[10]; cisplatin combo, at 0.05 µM",-50.3%
same,inhibition,"[10]; cisplatin combo, at 0.5 µM",-54.9%
same,inhibition,"[10]; cisplatin combo, at 5 µM",-29.9%
same,inhibition,"[10]; measured here: 5 uM single agent, at 5 µM",-0.182%
same,inhibition,[11]; at 0.5 µM,-25.6% (inactive)
same,inhibition,[11]; [20],-43.6%
same,inhibition,[11]; [23],-41.7%
same,inhibition,"[11]; measured here: combination with cisplatin, at 5 µM",-14.7%
same,inhibition,[12]; at 0.5 µM,0.26% (inactive)
same,inhibition,"[12]; measured here: with BGB IC20, at 0.5 µM",13%
same,inhibition,"[12]; measured here: with BGB IC20, at 5 µM",4.36%
same,inhibition,"[12]; measured here: with cisplatin IC20, at 0.5 µM",-8.09%
same,inhibition,"[12]; measured here: with cisplatin IC20, at 5 µM",0.769%
same,inhibition,"[12]; single agent, at 5 µM",26.6%
same,inhibition,[13]; at 0.5 µM,-30% (inactive)
same,inhibition,"[13]; measured here: combination with BGB at IC20, at 0.5 µM",8.8%
same,inhibition,"[13]; measured here: combination with cisplatin at IC20, at 0.5 µM",-54.3%
same,inhibition,[14]; at 0.5 µM,-7.1% (inactive)
same,inhibition,"[14]; measured here: combo with BGB at IC20, at 0.5 µM",-21.2%
same,inhibition,"[14]; measured here: combo with cisplatin at IC20, at 0.5 µM",17.1%
same,inhibition,[15]; at 0.5 µM,-1.76% (inactive)
same,inhibition,"[15]; measured here: inhibition with BGB combination, at 0.05 µM",-8.52%
same,inhibition,"[15]; measured here: inhibition with cisplatin combination, at 0.05 µM",-20.9%
same,inhibition,[16]; at 0.5 µM,-9.19% (inactive)
same,inhibition,"[16]; measured here: BGB combination, at 0.5 µM",-1.28%
same,inhibition,"[16]; measured here: BGB combination, at 5 µM",-16.2%
same,inhibition,"[16]; measured here: cisplatin combination, at 0.5 µM",-20.5%
same,inhibition,"[16]; measured here: cisplatin combination, at 5 µM",-12.9%
same,inhibition,[17]; at 0.5 µM,-8.52% (inactive)
same,inhibition,"[17]; cisplatin combination, at 0.5 µM",-9.89%
same,inhibition,"[17]; cisplatin combination, at 5 µM",-5.53%
same,inhibition,"[17]; measured here: BGB IC40 combination 0.05 uM, at 0.05 µM",65.9%
same,inhibition,"[17]; single agent, at 5 µM",3.43%
same,inhibition,[18]; at 0.5 µM,-11.5% (inactive)
same,inhibition,"[18]; cisplatin combo, at 5 µM",-6.41%
same,inhibition,"[18]; measured here: BGB IC40 combination, at 0.05 µM",-13.6%
same,inhibition,[18]; [23],-9.08%
same,inhibition,"[18]; single agent, at 5 µM",-32.3%
same,inhibition,[19]; at 0.5 µM,-40.7% (inactive)
same,inhibition,[19]; [21],-47.5%
same,inhibition,[19]; [22],-37.3%
same,inhibition,"[19]; single agent, at 0.05 µM",-32.5%
same,inhibition,"[19]; single agent, at 5 µM",-26.5%
